Experimental data: the OligoGym collection

What follows are sequences tested against DAGLA (assay: pooled miR-30 sensor sort-seq; sequence = guide strand). Conditions: shRNA.
Also: reference of the scale not given here.

| Sequence | sensor-assay potency score (higher = more potent) |
| --- | --- |
| TTGAGGTCGAGGTACTTGGTGT | -0.552 |
| TTTGTAGCGGAGCATCTCTTGT | -1.44 |
| TTGTAGTTCTCCAGCACCTTGT | -0.221 |
| TTTCATCTGAGAGTCTGTCTTG | 0.187 |
| TTGGCAGTGAGGTCGTTGCAGG | -1.13 |
| TAGTTCTCCAGCACCTTGTTGA | -0.467 |
| TATAGTTAGGTCGCTGGGGTGG | -0.742 |
| TATACAATATACAGAAACCTTT | -0.353 |
| TCTTCTTGATGTACTCAGCTGA | 0.266 |
| TAAACATGTACAGCACTGCAGG | -1.11 |
| TTGTTTTCTAAACTCTAAGAGC | -0.925 |
| TTTCTTCTTGTCATGGTCCACC | -0.657 |

The sequences below were run against DAZ2 in the same assay as above. Conditions: shRNA.

| Sequence | sensor-assay potency score (higher = more potent) |
| --- | --- |
| TATACAGGCAACTGATATCCAG | -0.956 |
| TCGTGATTATCTTCACTTCTTT | -0.86 |
| TGGATAAGCAGAATAAGCCTGA | -0.294 |

What follows are sequences tested against DCAF4L2 in the same assay as above. Conditions: shRNA.

| Sequence | sensor-assay potency score (higher = more potent) |
| --- | --- |
| TAAACATCTCACAAACTGCTGC | -0.0348 |
| TACTGTGTTACACATTTAGTGG | -1.02 |
| TTTGCAGAGAAGTCACTGCTGA | 0.521 |
| TCTGACTGTCTTTTTCTGCTTG | 0.906 |
| TTCTTCGTTCACATGCACGGGT | 0.233 |
| TTATCTTTGACACTGAGCCCTT | -0.414 |
| TGTATCTTCTCTATTGACCTAT | 0.0322 |
| TTTTCTTTTGTCAACTGCCCAT | -0.395 |
| TACCTATGAACAGCGACGCTGG | -0.732 |
| TTAACTGAAACAACTTTACAGA | -0.678 |
| TTGGAGTATCTGCAAGTCCCAC | -0.914 |
| TAGCTGGTTCTTTCGTAGCATG | -1.53 |

The sequences below were run against DCHS2 in the same assay as above. Conditions: shRNA.

| Sequence | sensor-assay potency score (higher = more potent) |
| --- | --- |
| TTTTCTGGAACAATACAGCTGA | 0.21 |
| TTCATAGTCAAACTGTCGCCGC | -0.481 |
| TAGAATAGGTCAATTCTCCATA | -0.353 |
| TAGAAAGAAACAAGTCTCCGGT | 0.782 |
| TATATCAGTCACCTGTACCTTG | 0.322 |
| ATACTTATTAAACTCAACCATT | -1.29 |
| TGTACCTTGATTACAGTCGTAT | -0.366 |
| TTATAGTAAAGCACTCATCAGT | -0.223 |
| TGAATTATCATTCTCATCCTGT | 0.421 |
| TTGAGAACATAAACTGAGGTGC | 0.162 |
| TAATCTAGAATCGCTTTTGTTG | -0.749 |
| TGGATTATCATTGACATCCAGC | -1.15 |
